Assay results taken from PubChem BioAssay (Tox21).
A number with no mark means an inactive call. Calls of active or inactive are those of the source. Calls follow the shape of the dose curve; as a rule, active = well fitted curve in the direction sought with a large enough effect in the repeat runs; inconclusive = weak or mixed curves; inactive = flat fitted curve, though single readings scatter.

Experiment: qHTS assay to test for compound auto fluorescence at 535 nm (green) in HEK293 cell free culture (AID 720682)
Conditions: cell-free medium, green autofluorescence 485/535 nm, hits give high values; series mostly up to 46 µM; activity change: at the top concentration
Description: U.S. Tox21 Program National Center for Advancing Translational Sciences [NCATS] NIH Chemical Genomics Center [NCGC] U.S. Environmental Protection Agency [EPA] National Institutes of Environmental Health Sciences [NIEHS] National Toxicology Program [NTP] U.S. Food and Drug Administration [FDA] Tox21 Assay Overview: Compound auto fluorescence often interferes with screening of the compound library against various biological targets and signaling pathways. Some of these compounds may have fluorophoric properties. Such properties may interfere with the assay outputs resulting in false positives and/or negatives. To decrease such complications and ensure the compound activities are relevant in terms of biological response, the Tox21 10K compound library was screened for auto fluorescence. From the fluorophores used as reporter signals in our screening assays, the auto fluorescence equivalencies of compounds against three fluorophores have been evaluated: Triamterene, Fluorescein and Rose Bengal sodium for blue, green and red fluorescence, respectively. The fluorescence intensities were measured using Excitation/Emission wavelengths at 405/460nm, 485/535nm and 540/590nm for blue, green and red labels, respectively. This assay includes the green fluorescence data.
Tox21 Assay Protocol Summary: 5 uL of culture medium (DMEM containing 10% FBS) per well was dispensed into black wall/clear bottom 1536-well plates using a Multidrop Combi Dispenser (ThermoFisher Scientific, Waltham, MA). After 23 nL compound or DMSO vehicle was transferred into assay plate by a pintool work station (Kalypsys, San Diego, CA), fluorescence intensities in the assay plates were measured by an Envision (PerkinElmer, Shelton, CT) plate reader using three labels for measuring blue, green and red fluorescence at […] 460, 535 and 590nm respectively.
% is scaled to controls: 0 for no effect and ±100 for the full control effect.

Row | Compound | activity change | outcome
1 | CS(=O)(=O)c1ccc([C@@H](CC2CCCC2)C(=O)Nc2cnccn2)cc1Cl | -0.0356% [at 91.3 µM] | –
2 | CO/N=C(\C(=O)N[C@@H]1C(=O)N2C(C(=O)[O-])=C(C[n+]3ccc(N)n3CCO)CS[C@H]12)c1csc(N)n1 | 0.0394% | –
3 | CC(C)CCC[C@@H](C)[C@H]1CC[C@H]2[C@@H]3CC[C@@H]4C[C@H](O)CC[C@]4(C)[C@H]3CC[C@]12C | -0.0898% | –
4 | Cc1cc(-c2ccc(N=Nc3ccc4c(S(=O)(=O)O)cc(S(=O)(=O)O)c(N)c4c3O)c(C)c2)ccc1N=Nc1ccc2c(S(=O)(=O)O)cc(S(=O)(=O)O)c(N)c2c1O | – | inactive
5 | O=C(O)/C=C/C(=O)Nc1ccc(S(=O)(=O)Nc2nccs2)cc1 | -0.031% | –
6 | CCCCCCCCCCCCCCCC(=O)OC[C@H](COP(=O)([O-])OCC[N+](C)(C)C)OC(=O)CCCCCCCCCCCCCCC | -0.0025% | –
7 | C=CC1=C(C(=O)O)N2C(=O)[C@@H](NC(=O)/C(=N\O)c3csc(N)n3)[C@H]2SC1 (stereo in doubt) | – | inactive
8 | CCc1ncnc2cc(OC)c(OC)cc12 | -0.0564% | –
9 | CC1(C)S[C@@H]2[C@H](NC(=O)[C@H](N)c3ccc(O)cc3)C(=O)N2[C@H]1C(=O)O | -0.0079% | –
10 | CC(C)=CCC/C(C)=C/CC/C(C)=C/CC/C=C(\C)CC/C=C(\C)CCC=C(C)C | – | inactive
11 | COc1ccc([C@@H]2CC(=O)c3c(O)cc(O[C@@H]4O[C@H](CO[C@@H]5O[C@@H](C)[C@H](O)[C@@H](O)[C@H]5O)[C@@H](O)[C@H](O)[C@H]4O)cc3O2)cc1O | 0.0256% [at 18.6 µM] | –
12 | CN=C(N)NCCC[C@H](N)C(=O)O | – | inactive
13 | Nc1cc(Cl)c(NC2=NCCN2)c(Cl)c1 | -0.0084% | –
14 | C[S+](CC[C@H](N)C(=O)O)C[C@H]1O[C@@H](n2cnc3c(N)ncnc32)[C@H](O)[C@@H]1O (stereo not given in full) | – | inactive
15 | COc1cc2c(cc1OC)[C@@H](Cc1cc(OC)c(OC)c(OC)c1)[N+](C)(CCCOC(=O)CC/C=C/CCC(=O)OCCC[N+]1(C)CCc3cc(OC)c(OC)cc3[C@H]1Cc1cc(OC)c(OC)c(OC)c1)CC2 (stereo not given in full) | – | inactive
16 | O=C(O)[C@H]1CN(C/C=C/P(=O)(O)O)CCN1 | -0.0159% | –
17 | CCOc1ccc([N+](=O)[O-])cc1 | 0.0072% [at 95.7 µM] | –
18 | O=C1OC(=O)c2cc(-c3ccc4c(c3)C(=O)OC4=O)ccc21 | 0.0591% [at 91.3 µM] | –
19 | CC(C)(C)C(=O)OCC(=O)[C@H]1CC[C@H]2[C@@H]3CCC4=CC(=O)CC[C@]4(C)[C@H]3CC[C@]12C | -0.0051% | –
20 | NCC1CCC(C(=O)O)CC1 (stereo not given) | -0.0119% [at 18.6 µM] | –

Row | Compound | activity change | outcome
21 | CN[C@H](CC(C)C)C(=O)N[C@H]1C(=O)N[C@@H](CC(N)=O)C(=O)N[C@H]2C(=O)N[C@H]3C(=O)N[C@H](C(=O)N[C@@H](C(=O)O)c4cc(O)cc(O)c4-c4cc3ccc4O)[C@H](O)c3ccc(c(Cl)c3)Oc3cc2cc(c3O[C@@H]2O[C@H](CO)[C@@H](O)[C@H](O)[C@H]2O[C@H]2C[C@](C)(N)C(O)[C@H](C)O2)Oc2ccc(cc2Cl)[C@H]1O (stereo not given in full) | – | inactive
22 | CC/C=C\C/C=C\C/C=C\C/C=C\C/C=C\C/C=C\CCC(=O)O | 0.276% | –
23 | CN[C@@H]1[C@@H](O[C@H]2O[C@H](CO)[C@@H](N)[C@H](O)[C@H]2O)O[C@H]2C[C@@H](N)[C@@H](O[C@H]3[C@H](O)[C@@H](O)[C@H](N)C[C@@H]3N)O[C@@H]2[C@@H]1O | -0.0311% [at 18.6 µM] | –
24 | Cc1ncc(C[n+]2csc(CCOP(=O)(O)O)c2C)c(N)n1 | 0.0472% | –
25 | CC(=O)OCC(=O)[C@@]1(O)CC[C@H]2[C@@H]3C[C@H](C)C4=CC(=O)C=C[C@]4(C)[C@H]3[C@@H](O)C[C@@]21C | 0.0083% | –
26 | CC[C@H]1OC(=O)C[C@@H](O)[C@H](C)[C@@H](O[C@@H]2O[C@H](C)[C@@H](O)[C@H](N(C)C)[C@H]2O)[C@@H](CCN2C[C@H](C)C[C@H](C)C2)C[C@@H](C)C(=O)/C=C/C(C)=C/[C@@H]1CO[C@@H]1O[C@H](C)[C@@H](O)[C@@H](OC)[C@H]1OC | -0.0103% | –
27 | CC1=C(/C=C/C(C)=C/C=C/C(C)=C\C(=O)O)C(C)(C)CCC1 | 0.253% [at 91.3 µM] | –
28 | CN(Cc1ccccc1)Cc1ccccc1 | 0.101% | –
29 | O=C(O)/C=C/C(O)c1ccc(Cl)cc1 (stereo not given) | -0.13% | –
30 | CCCCCCCCCC(=O)NO | – | inactive
31 | CC[C@@H](C(=O)[C@@H](C)[C@@H](O)[C@H](C)CCc1ccc(C)c(O)c1C(=O)O)[C@H]1O[C@](CC)([C@H]2CC[C@](O)(CC)[C@H](C)O2)C[C@@H]1C | -0.0446% | –
32 | OCC1(CO)COC(C(Cl)(Cl)Cl)OC1 | 0.112% | –
33 | CC12CCC(C1)C(C)(C)C2=O (stereo not given) | 0.115% | –
34 | C[N+](C)(C)CCOP(=O)(O)OP(=O)([O-])OC[C@H]1O[C@@H](n2ccc(N)nc2=O)[C@H](O)[C@@H]1O | – | inactive
35 | CCCOC(=O)c1ccc(O)cc1 | – | inactive
36 | CN(C)CCc1c[nH]c2ccc(Cn3cncn3)cc12 | 0.122% | –
37 | C/C(=C(/CCO)SSCC1CCCO1)N(C=O)Cc1cnc(C)nc1N (stereo not given) | – | inactive
38 | CCN(CC)CCOC[C@H]1O[C@@H](O)[C@H](OCCN(CC)CC)[C@@H](O)[C@@H]1O | -0.0104% | –
39 | CC(C)(Oc1ccc(C2CCCc3ccccc32)cc1)C(=O)O (stereo not given) | -0.0946% | –
40 | CN1CCN(CCCN2c3ccccc3Sc3ccc(Cl)cc32)CC1 | 0.0889% | –
